# Inconclusive results are not listed. Unmarked numbers belong to inactive results. Active and inactive are the calls of the source. Calls follow the shape of the full dose curve.
# Experiment: Primary qHTS for inhibitors of SARS-S pseudo-typed particle cell entry (AID 1479145); also: nearly all actives have a fitted effect of over 45% in size
# Settings: SARS-S pseudotyped particle cell entry, luciferase reporter; series mostly up to 57.1 µM; activity change, negative = inhibition: at the top concentration
# % is scaled to controls: 0 for no effect and ±100 for the full control effect.
Compound,outcome,"activity change, negative = inhibition"
C[N+](C)(C)CC(=O)O,inactive,
CC(Cc1ccc(O)cc1)NCC(O)c1cc(O)cc(O)c1 (configuration not stated),,-19.1%
Cc1cc(O)ccc1Cl,inactive,

# Experiment: Primary qHTS for Huh7 cytotoxicity: counterscreen for inhibitors of MERS-S pseudotyped particle cell entry (AID 1479147)
# Settings: cell viability read-out; series mostly up to 57.1 µM; activity change, negative = cytotoxicity: at the top concentration
Compound,outcome,"activity change, negative = cytotoxicity"
C[N+](C)(C)CC(=O)O,inactive,
CC(Cc1ccc(O)cc1)NCC(O)c1cc(O)cc(O)c1 (configuration not stated),,3.22%
Cc1cc(O)ccc1Cl,inactive,

# Experiment: Primary qHTS for inhibitors of MERS-S pseudo-typed particle cell entry (AID 1479149); also: nearly all actives have a fitted effect of over 60% in size
# Settings: MERS-S pseudotyped particle entry, luciferase; series mostly up to 57.1 µM; activity change, negative = inhibition: at the top concentration
Compound,"activity change, negative = inhibition",outcome
C[N+](C)(C)CC(=O)O,4.33%,
CC(Cc1ccc(O)cc1)NCC(O)c1cc(O)cc(O)c1 (configuration not stated),,inactive
Cc1cc(O)ccc1Cl,,inactive

# Experiment: Primary qHTS for Vero E6 cytotoxicity: counterscreen for inhibitors of SARS-S pseudo-typed particle cell entry (AID 1479150)
# Settings: cell viability; series mostly up to 57.1 µM; activity change, negative = cytotoxicity: at the top concentration
row,Compound,"activity change, negative = cytotoxicity"
1,C[N+](C)(C)CC(=O)O,0.776%
2,CC(Cc1ccc(O)cc1)NCC(O)c1cc(O)cc(O)c1 (configuration not stated),2.2%
3,Cc1cc(O)ccc1Cl,-14.8%

# — PubChem BioAssay (NCATS)
